Bioassay records as filed in PubChem BioAssay.
MenB inh – M. tuberculosis MenB inhibitors, primary screen, biochemical, absorbance; 1,4-dihydroxy-2-naphthoyl-CoA synthase (Mycobacterium tuberculosis (strain ATCC 25618 / …; MenB enzyme assay, absorbance read-out; inhibition, % (no concentration beside the values); 0.43% of 100,000 active; AID 540299, 2011; in the data active = inhibition above about 21%, passing the limit was not always enough
MbtI inh – MbtI salicylate synthase inhibitors, primary screen, biochemical, fluorescence intensity. P9WFX0. purified MbtI enzyme, fluorescence intensity read-out. inhibition, % (test concentration not listed). 0.89% of 100,000 active. AID 493033, 2011; in the data active = inhibition mostly above about 56%, no sharp cut-off; inactive = mostly below about 77%
AID504770 – growth inhibition of E. coli YBA685, primary screen, V. cholerae RctB inhibitors. z-score (test concentration not listed). 0.27% of 130,000 active. AID 504770, 2011. E. coli YBA685 rctB-dependent plasmid, OD600 growth, 3 h; stronger effect = lower value; in the data active = z-score below about -2, passing the limit was not always enough
PV pol inh – poliovirus RdRp elongation inhibitors, primary screen, biochemical, fluorescence polarization, total intensity. poliovirus polymerase elongation; stronger effect = lower value. Genome polyprotein (Poliovirus type 1 (strain Mahoney)), P03300. 0.66% of 150,000 active. % elongation, % (compound at 16.7 µg/mL); in the data active = % elongation below about 90%
Target sequence (P03300 1749-2209 limits assumed): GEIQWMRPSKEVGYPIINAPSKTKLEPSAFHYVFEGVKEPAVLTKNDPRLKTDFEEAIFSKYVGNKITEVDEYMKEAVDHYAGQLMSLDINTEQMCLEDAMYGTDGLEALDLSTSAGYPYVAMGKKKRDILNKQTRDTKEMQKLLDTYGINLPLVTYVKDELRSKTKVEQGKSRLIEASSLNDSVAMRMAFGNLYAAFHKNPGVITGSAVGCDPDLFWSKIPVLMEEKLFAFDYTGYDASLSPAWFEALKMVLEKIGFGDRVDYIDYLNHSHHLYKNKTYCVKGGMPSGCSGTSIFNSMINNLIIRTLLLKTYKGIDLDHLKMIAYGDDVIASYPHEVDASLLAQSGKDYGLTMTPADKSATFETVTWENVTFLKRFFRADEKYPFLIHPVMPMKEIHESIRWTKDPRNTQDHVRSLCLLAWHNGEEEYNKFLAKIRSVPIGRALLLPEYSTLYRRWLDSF
An asterisk follows results filed as active. The list is not random: actives were taken first. Their share in the collection is about 1.5%.

How did COC(=O)C1=C(N)OC2=C(C(=O)CCC2)C1c1ccc(OC)cc1 (stereo not given) do in these assays?
MenB inh: 37*; MbtI inh: 4; AID504770: 1.6; PV pol inh: 101

How did O=C(O)c1ccc(NC(=O)C2C3C=CC(C3)C2C(=O)O)cc1 (stereo not given) do in these assays?
MenB inh: -16; MbtI inh: -7; AID504770: 1.3; PV pol inh: 100

What do the screens show for `Cc1ccccc1-n1cnnc1SCC(=O)Nc1ccc(S(=O)(=O)N2CCCC2)cc1`?
MenB inh: -11; MbtI inh: -10; AID504770: -0.65; PV pol inh: 101

Results for CCOC(=O)C1C(=O)C=C(c2cccs2)CC1c1ccc(F)cc1 (stereo not given) ?
MenB inh: -36; MbtI inh: 1; AID504770: 1.2; PV pol inh: 101

How did O=C(c1ccc2c(c1)N(Cc1ccccc1)C(=O)c1ccccc1S2=O)N1CCOCC1 (stereo not given) do in these assays?
MenB inh: -3; MbtI inh: 0; AID504770: 0.45; PV pol inh: 100

How did NC(=O)CCSc1n[nH]c(=S)s1 do in these assays?
MenB inh: -7; MbtI inh: 56; AID504770: -0.95; PV pol inh: 101

What do the screens show for `O=S(=O)(N=C1SCCS1)c1ccccc1`?
AID504770: -0.2

Results for CCOC(=O)c1c(-c2ccc(C)cc2)csc1NC(=O)c1cc(-c2ccc(C)c(F)c2)on1 ?
PV pol inh: 111

What do the screens show for `COc1nc(NC(=O)NS(=O)(=O)Nc2cccc3cccnc23)nc(OC)n1`?
MenB inh: 7; MbtI inh: 2; AID504770: 0.55; PV pol inh: 79*

What do the screens show for `Brc1ccc(C2=Nn3c(Cn4nnc5ccccc54)nnc3SC2)cc1`?
MenB inh: -5; MbtI inh: 68*; AID504770: 0.25; PV pol inh: 69*

What do the screens show for `CSc1ccc(C2CC(=O)N3CN(C)CSC3=C2C#N)cc1` (stereo not given)?
MenB inh: -22; MbtI inh: 92*; AID504770: 0.75; PV pol inh: 99

What do the screens show for `CN1C(=O)C(=Cc2ccccc2OCc2ccccc2)C(=O)N(C)C1=S`?
MenB inh: -25; MbtI inh: 77; AID504770: 2.1; PV pol inh: 100

Results for Cc1ccc(C(=O)CBr)cc1C ?
MbtI inh: 88*; AID504770: -1.1; PV pol inh: 101

How did COc1ccc(CNC(=O)Nc2cn(CC(C)C)c(=O)c3ccccc23)c(OC)c1 do in these assays?
PV pol inh: -10*

Results for N#Cc1cc2c(nc1SCC(=O)N1CCCCC1)CCCC2 ?
MenB inh: -6; MbtI inh: -36; AID504770: -0.05; PV pol inh: 100

What do the screens show for `Oc1cccc(-c2nc(-c3ccccc3)c3ccccn23)c1`?
MbtI inh: 5; AID504770: 1.2; PV pol inh: 89*

How did c1nc2c3sc4nc(N5CCOCC5)c5c(c4c3ncn2n1)CCC5 do in these assays?
MenB inh: 28*; MbtI inh: 1; AID504770: 1.4; PV pol inh: 100

Results for CCOc1cc(C#N)c(-n2nnc3c(sc4nc(C)cc(C)c43)c2=O)cc1OCC ?
PV pol inh: 78*

Results for CSc1ccc(CCNC(=O)Nc2cn(C)c(=O)c3ccccc23)cc1 ?
MenB inh: -28; MbtI inh: -6; AID504770: 2.1; PV pol inh: 45*

What do the screens show for `O=C(OCC1CCNCC1)c1ccc2c(c1)OCO2`?
MenB inh: 3; MbtI inh: 36; AID504770: -0.15; PV pol inh: 103

Results for CC(=O)n1c2ccccc2c2nc(N)sc21 ?
MenB inh: -8; MbtI inh: 52; AID504770: -1.9; PV pol inh: 81*

Results for N#Cc1ccccc1N1C(=O)c2ccccc2S1(=O)=O ?
AID504770: -0.7

How did S=C(NCc1ccc2c(c1)OCO2)N(Cc1ccco1)Cc1cccs1 do in these assays?
MenB inh: -39; MbtI inh: 60*; AID504770: 0.85; PV pol inh: 88*

Results for COc1ccc(NC=O)c2ncccc12 ?
MenB inh: 9; MbtI inh: -2; AID504770: -0.1; PV pol inh: 101

What do the screens show for `Cc1occc1C(=O)NCc1ccccc1`?
MenB inh: 56*; MbtI inh: 1; AID504770: -0.15; PV pol inh: 100

How did COC(=O)c1cccc(N2C(=O)C3C4C=CC(C)(O4)C3C2=O)c1 (stereo not given) do in these assays?
MenB inh: -5; MbtI inh: 99*; AID504770: -0.65; PV pol inh: 101

Results for Cc1ccc(C(=O)Nc2nncs2)cc1 ?
MenB inh: 26*; MbtI inh: 16; AID504770: -0.55; PV pol inh: 101

How did O=C1NC(=S)C(=C2CCCC2)S1 do in these assays?
MenB inh: -27; MbtI inh: 77*; AID504770: 0.55; PV pol inh: 89

Results for CC(C)Cn1c(=S)[nH]c2cc(Cl)ccc21 ?
MenB inh: -27; MbtI inh: 85*; AID504770: -0.55; PV pol inh: 78*

What do the screens show for `S=c1n(CN2CCOCC2)c2ccccc2n1-c1ccccc1`?
MenB inh: -7; MbtI inh: 99*; AID504770: 0.2; PV pol inh: 72*

Results for S=c1nc(Cc2ccc(Cl)cc2)[nH][nH]1 ?
MenB inh: -51; MbtI inh: 97*; AID504770: 0.3; PV pol inh: 93

How did COc1ccc(C2C(=O)c3ccccc3C2=O)cc1 do in these assays?
MenB inh: 5; MbtI inh: 3; AID504770: -0.5; PV pol inh: 100

How did CCOC(=O)c1cnc2ccc(OCC)cc2c1NCCCN1CCOCC1 do in these assays?
MenB inh: 2; AID504770: -0.2; PV pol inh: 89*

Results for O=C1CSc2nnc(-c3ccccc3)n21 ?
MenB inh: 9; MbtI inh: 0; AID504770: 0.3; PV pol inh: 54*

What do the screens show for `COc1cc(OC)c(NC(=O)Cn2nnc(C(=O)O)c2C(=O)O)cc1Cl`?
AID504770: -0.55

How did CCNc1ncnc2c1nnn2CC do in these assays?
MenB inh: -47; MbtI inh: 86*; AID504770: 1.9; PV pol inh: 99

How did COC(=O)c1ccc(COc2cccc(Cl)c2)o1 do in these assays?
MenB inh: 1; MbtI inh: -8; AID504770: 0.05; PV pol inh: 104

What do the screens show for `CCOC(=O)c1sc(=N)n(CC(=O)c2ccc(F)cc2)c1C`?
MenB inh: -7; MbtI inh: 10; AID504770: 1.9; PV pol inh: 1.0*

How did CCc1cccc(NC(=O)CN(C2=NC3CS(=O)(=O)CC3S2)c2cccc(C)c2)c1 (stereo not given) do in these assays?
MenB inh: -11; MbtI inh: -5; AID504770: -2.5*; PV pol inh: 100

What do the screens show for `O=C1C=C2C(=CCOC2O)O1` (stereo not given)?
MenB inh: 0; MbtI inh: 27; AID504770: -5.2*; PV pol inh: 99

Results for COc1ccc2c(c1)cc1n2CCN2CCN=C12 ?
MenB inh: -3; MbtI inh: -2; AID504770: -0.2; PV pol inh: 100
